Experimental data reported in ChEMBL document CHEMBL1157539, “Thousands of chemical starting points for antimalarial lead identification” (Nature, 2010).

Columns and labels:
Format in all cases: functional
Plasmodium falciparum [1] = assay: GSK_TCMDC: Inhibition of Plasmodium falciparum 3D7 in whole red blood cells, using parasite LDH activity as an index of growth. Test compounds present at 2uM
Plasmodium falciparum [2] = assay: GSK_TCMDC: Inhibition of Plasmodium falciparum Dd2 in whole red blood cells, using parasite LDH activity as an index of growth. Test compounds present at 2uM
HepG2 = assay: GSK_TCMDC: Percent inhibition of human HepG2 cell line. Test compounds present at 10uM.

SMILES	Inhibition (Plasmodium falciparum [1])	Inhibition (Plasmodium falciparum [2])	Inhibition (HepG2)
O=S(=O)(Nc1ccc(CCN2CCC(N3CCCCC3)CC2)cc1)c1ccccc1C(F)(F)F	95%	8%	9%
Cc1[nH]c(C)c(-c2ccc(-c3ccccc3)nc2)c(=O)c1Br	96%	95%	0%
O=C(Nc1cccc(CN2CCN(Cc3ccc(O)cc3)CC2)c1)c1ccc(Cl)c(Cl)c1.O=C(O)C(F)(F)F	100%	95%	30%
CC(C)(CNC(=O)C1CCN(CC2CCCCC2)CC1)c1nc(-c2ccc(Cl)c(O)c2)c(-c2ccncc2)[nH]1.Cl	98%	31%	0%
CCC[C@@H]([C@@H](CC(C)C)C(=O)N[C@@H](CCCCNC(=O)c1cccc(OC)c1)C(=O)Nc1nccs1)N(O)C=O	100%	99%	5%
COc1ccc(C(=O)Nc2ccc(Nc3nc(C)cc(N(C)C)n3)cc2)c(OC)c1	100%	72%	34%
Cl.O=C(CNC1=NCCN1)Nc1ccc(NC(=O)Nc2ccc(NC(=O)CNC3=NCCN3)cc2)cc1	90%	75%	0%
CCCN(CCC)CCCOc1ccc(C(=O)c2c(-c3ccc(OCCCN(CCC)CCC)cc3)oc3ccc(Cl)cc23)cc1.Cl	96%	95%	100%
CCCCC(CCCC)CN1C(=O)C(c2ccccc2)(c2ccccc2)N=C1N.O=CO	96%	96%	28%
Cn1c(N)c(C(=O)CSc2nnc(-c3cccs3)n2Cc2ccccc2)c(=O)n(C)c1=O	85%	68%	0%
O=C(NC(=S)NCc1ccncc1)c1ccccc1	94%	0%	0%
CC(C)CN(C)c1ncnc2c1nc(-c1cncc(C#N)c1)n2CCNCc1ccccc1.O=C(O)C(F)(F)F	86%	2%	4%
CCCCCCCOc1ccc(NC(=O)Nc2ccc(Cn3ncc(N4CCCNCC4)c(Cl)c3=O)cc2)cc1.O=C(O)C(F)(F)F	87%	28%	60%
Cc1cccc2nc(-c3ccc(-c4ccc(CNC(C)C)cc4)cc3)[nH]c12.O=C(O)C(F)(F)F	99%	62%	12%
O=C(O)C(F)(F)F.O=S(=O)(NCCN1CCCC1)c1ccc(-c2ccc(CNCc3ccccc3)cc2)cc1F	83%	39%	35%
CCN(CCCN1CCCCC1)c1cc(C)nc(Nc2ccc(C)c(C)c2)n1.O=C(O)C(F)(F)F	100%	60%	30%
Cc1ccccc1C1CCN(C2CCC(NC(=O)c3csc(-c4cccc(Cl)c4)n3)CC2)CC1 (stereo not drawn)	85%	42%	33%
CN1CCC(Oc2ccc(CN3CC[C@H](NC(=O)c4ccc(Cl)c(Cl)c4)C3)cc2Cl)C1.O=C(O)C(F)(F)F (stereo partly drawn)	100%	78%	68%
CS(=O)(=O)O.CSc1ccc2ccccc2c1CCNCCCCNCCc1c(SC)ccc2ccccc12	100%	60%	99%
CC(C)(C)OC(=O)NCc1ccc(Nc2nnc(-c3cccc(C(=O)NCc4cc(C(F)(F)F)cc(C(F)(F)F)c4)c3)o2)cc1	90%	13%	4%
CCCc1cc(Cc2cnc(N)nc2N)cc(CCC)c1OCCCCC(=O)OC	94%	0%	0%

SMILES	Inhibition (Plasmodium falciparum [1])	Inhibition (Plasmodium falciparum [2])	Inhibition (HepG2)
CN(C)C(=O)CC(=O)NCc1cccc(Cl)c1	99%	3%	4%
Cl.NC1=NC2(CCCCC2)N(Cc2ccc(Cl)c(Cl)c2)C(N)=N1	86%	76%	22%
COc1ccccc1COc1c(C)nc(N)nc1N.Cl	98%	1%	32%
CCC(C)CN1CCN(c2ccc(NC(=O)c3cccs3)cc2)CC1C.O=C(O)C(F)(F)F (stereo not drawn)	94%	94%	0%
CCOC(=O)N(C)/N=C/[C@H](CCc1ccccc1)NC(=O)[C@H](CC(C)C)NC(=O)c1cc2cccc(OC)c2o1	86%	70%	2%
C=CC[C@H](C[C@H](O)[C@H](Cc1ccccc1)NC(=O)c1nn(-c2ccccc2)nc1C)C(=O)NC1CCCCC1	94%	3%	6%
CCc1ccc2c(c1O)CCN(C)C2Cc1ccccc1Cl.Cl (stereo not drawn)	99%	99%	13%
CCn1c(-c2nc(-c3ccnc(N4CCN(C)CC4)c3)cnc2N)nc2cc(S(C)(=O)=O)ccc21	100%	76%	44%
C[C@@H](CC1CCCCC1)OC(=O)N(C)[C@@H]1CCN(C#N)C1	95%	96%	5%
Br.CCCc1cc(OCCCOc2ccccc2)ccc1OCCCON1C(=N)N=C(N)NC1(C)C	94%	96%	68%
COc1ccc(CN2CCCN(Cc3cccc(NC(=O)c4cc5ccccc5s4)c3)CC2)cc1.O=C(O)C(F)(F)F	94%	32%	32%
Cc1cccc(Nc2nc(NCCCCN)nc3cc[nH]c(=O)c23)c1.O=C(O)C(F)(F)F	98%	97%	34%
O=C(O)C(F)(F)F.Oc1ccc(CCCNc2nc(NCc3ccccc3-c3ccccc3)nc(NC3CCNCC3)n2)cc1	97%	2%	0%
COc1cccc(Nc2nccc(-c3c(-c4cccc(NC(=O)c5c(F)cccc5F)c4)nn4ccccc34)n2)c1	98%	98%	35%
CCN(CC)CCCNc1cc[n+]([O-])c2cc3ccccc3cc12	100%	3%	13%
COc1cccc2cc(C(=O)N[C@@H](CC(C)C)C(=O)N[C@H](C=NNC(=O)OC(C)(C)C)CC(C)C)oc12	88%	57%	8%
CN1CCN(CC(O)CNC(=O)Nc2ccc(Cl)cc2)CC1.O=C(O)C(F)(F)F (stereo not drawn)	99%	98%	1%
CC1CN(c2ncc(-c3ccc(CNC4Cc5ccccc5C4)cc3)cn2)CC(C)N1.O=CO (stereo not drawn)	85%	78%	27%
N#Cc1cccc(C(=O)Nc2ccc(-c3cccc(CN4CCCC4)c3)cc2)c1.O=C(O)C(F)(F)F	100%	79%	15%
Cc1cc(C(F)(F)F)n2nc(C(=O)N(C)Cc3cncn3Cc3ccc(F)cc3)cc2n1	100%	96%	0%
O=C(Nc1ccc(OC2CCN(Cc3ccco3)C2)c(Cl)c1)c1ccc2ncccc2c1.O=C(O)C(F)(F)F (stereo not drawn)	92%	42%	1%

SMILES	Inhibition (Plasmodium falciparum [1])	Inhibition (Plasmodium falciparum [2])	Inhibition (HepG2)
Cc1c2ccncc2c(C)c2c1[nH]c1cc(Cc3ccccc3)c(O)cc12	100%	99%	99%
CCn1ncc2c(NC3CCOCC3)c(CNC(=O)c3ccnn3C)c(C)nc21	98%	98%	0%
N=C(N)NN=CC(=O)Nc1cc([N+](=O)[O-])cc([N+](=O)[O-])c1.O=S(=O)(O)O	100%	0%	0%
Nc1nccc2ccc(-c3cccc(OCc4ccccc4)c3)cc12.O=C(O)C(F)(F)F	100%	81%	47%
O=C(NCCCCN1CCC(c2c[nH]c3ccccc23)CC1)c1ccc(-c2ccc(C(F)(F)F)cc2)cc1	98%	22%	34%
O=C(NCc1ccc(F)cc1)Nc1ccc(-c2ccc(-c3nc4ccccc4[nH]3)cc2)cc1	100%	98%	43%
COc1ccc(C2CC(c3ccccc3)=NN2C(=O)c2ccc(Br)o2)cc1 (stereo not drawn)	96%	45%	6%
Cc1c(F)cc(C(=O)NC2CC2)cc1-c1ccc2c(cnn2S(=O)(=O)c2ccc(Cl)s2)c1	81%	50%	24%
O=C1CCCC1Sc1nc2ccccc2c(=O)n1-c1ccc(Cl)c(Cl)c1 (stereo not drawn)	97%	42%	10%
CC(c1cccc(S(=O)(=O)NCc2cccc(C(F)(F)F)c2)c1)N1CCC(N2CCCCC2)CC1 (stereo not drawn)	99%	35%	37%
Cc1ccccc1C1CCN(C2CCC(NC(=O)/C=C/c3ccc(Cl)cc3)CC2)CC1 (stereo not drawn)	99%	25%	78%
CCCCCCN1CCC(NCc2cccc(-n3ccnc3)c2)CC1.O=C(O)C(F)(F)F	100%	100%	3%
Cc1cnc(C(=O)Nc2cccc(-c3csc(-c4nc5ccccc5[nH]4)c3)c2)cn1	98%	80%	31%
CCC(O)c1ccc(Br)cc1NC(=O)c1cccc(Cl)c1 (stereo not drawn)	80%	52%	0%
O=C(Nc1ccc(C(F)(F)F)cc1)c1cc(Br)cnc1NCCCn1ccnc1	99%	98%	32%
CNCCNCc1ccc(-c2ccc(-c3nc4cc(C(F)(F)F)ccc4[nH]3)cc2)cc1.O=C(O)C(F)(F)F	99%	92%	28%
COc1ccc2ncc(F)c(CCN3CC[C@H](NC(=O)c4ccc5c(n4)NC(=O)CS5)[C@H](O)C3)c2n1.Cl	88%	88%	20%
CC(C)(CN)c1nc(-c2ccc(Cl)c(O)c2)c(-c2ccncc2)[nH]1.Cl	97%	98%	34%
O=C(Nc1cccc(CN2CCCN(Cc3ccccc3)CC2)c1)c1ccc(Cl)c(Cl)c1.O=C(O)C(F)(F)F	95%	16%	23%
